# From ChEMBL document CHEMBL1961873, “Compounds: GSK PKIS; Assays: Nanosyn kinase panel” (2012)
# Legend:
# [1] = biological target: Dual specificity protein kinase CLK3 (Homo sapiens) (UniProt P49761); conditions: at 1 µM;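 note: each value is the mean inhibition of CLK3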
# [2] = biological target: Dual specificity tyrosine-phosphorylation-regulated kinase 1A (Homo sapiens) (UniProt Q13627); conditions: at 0.1 µM
# [3] = biological target: Dual specificity tyrosine-phosphorylation-regulated kinase 1A (Homo sapiens) (UniProt Q13627); conditions: at 1 µM
# [4] = biological target: Dual specificity tyrosine-phosphorylation-regulated kinase 1B (Homo sapiens) (UniProt Q9Y463); conditions: at 0.1 µM
# [5] = biological target: Dual specificity tyrosine-phosphorylation-regulated kinase 1B (Homo sapiens) (UniProt Q9Y463); conditions: at 1 µM
# [6] = biological target: T1, Dual specificity tyrosine-phosphorylation-regulated kinase 2 (Homo sapiens) (UniProt Q92630); conditions: at 0.1 µM
# T1 sequence (whole entry): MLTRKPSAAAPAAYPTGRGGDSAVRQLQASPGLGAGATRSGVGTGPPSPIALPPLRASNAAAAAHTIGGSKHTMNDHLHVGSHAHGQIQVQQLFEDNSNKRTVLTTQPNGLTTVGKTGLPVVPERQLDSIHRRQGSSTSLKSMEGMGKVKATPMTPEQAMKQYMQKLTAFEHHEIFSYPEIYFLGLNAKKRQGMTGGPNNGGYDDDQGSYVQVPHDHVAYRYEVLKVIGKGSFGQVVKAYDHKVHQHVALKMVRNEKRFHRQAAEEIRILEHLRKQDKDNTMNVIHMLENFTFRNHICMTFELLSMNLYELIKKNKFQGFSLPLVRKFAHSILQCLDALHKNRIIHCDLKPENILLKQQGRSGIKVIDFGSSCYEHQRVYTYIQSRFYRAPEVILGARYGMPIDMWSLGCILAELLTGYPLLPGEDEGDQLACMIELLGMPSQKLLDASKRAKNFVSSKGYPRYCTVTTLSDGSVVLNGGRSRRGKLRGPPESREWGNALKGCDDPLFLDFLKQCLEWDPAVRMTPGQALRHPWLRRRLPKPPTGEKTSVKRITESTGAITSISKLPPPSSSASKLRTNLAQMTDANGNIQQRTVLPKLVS
# [7] = biological target: T1, Dual specificity tyrosine-phosphorylation-regulated kinase 2 (Homo sapiens); conditions: at 1 µM
# [8] = biological target: Glycogen synthase kinase-3 alpha (Homo sapiens) (UniProt P49840); conditions: at 0.1 µM
# [9] = biological target: Glycogen synthase kinase-3 alpha (Homo sapiens) (UniProt P49840); conditions: at 1 µM
# [10] = biological target: Glycogen synthase kinase-3 beta (Homo sapiens) (UniProt P49841); conditions: at 0.1 µM
# [11] = biological target: Glycogen synthase kinase-3 beta (Homo sapiens) (UniProt P49841); conditions: at 1 µM
# [12] = biological target: Homeodomain-interacting protein kinase 1 (Homo sapiens) (UniProt Q86Z02); conditions: at 0.1 µM
# [13] = biological target: Homeodomain-interacting protein kinase 1 (Homo sapiens) (UniProt Q86Z02); conditions: at 1 µM
# [14] = biological target: T2, Homeodomain-interacting protein kinase 4 (Homo sapiens) (UniProt Q8NE63); conditions: at 0.1 µM
# T2 sequence (whole entry): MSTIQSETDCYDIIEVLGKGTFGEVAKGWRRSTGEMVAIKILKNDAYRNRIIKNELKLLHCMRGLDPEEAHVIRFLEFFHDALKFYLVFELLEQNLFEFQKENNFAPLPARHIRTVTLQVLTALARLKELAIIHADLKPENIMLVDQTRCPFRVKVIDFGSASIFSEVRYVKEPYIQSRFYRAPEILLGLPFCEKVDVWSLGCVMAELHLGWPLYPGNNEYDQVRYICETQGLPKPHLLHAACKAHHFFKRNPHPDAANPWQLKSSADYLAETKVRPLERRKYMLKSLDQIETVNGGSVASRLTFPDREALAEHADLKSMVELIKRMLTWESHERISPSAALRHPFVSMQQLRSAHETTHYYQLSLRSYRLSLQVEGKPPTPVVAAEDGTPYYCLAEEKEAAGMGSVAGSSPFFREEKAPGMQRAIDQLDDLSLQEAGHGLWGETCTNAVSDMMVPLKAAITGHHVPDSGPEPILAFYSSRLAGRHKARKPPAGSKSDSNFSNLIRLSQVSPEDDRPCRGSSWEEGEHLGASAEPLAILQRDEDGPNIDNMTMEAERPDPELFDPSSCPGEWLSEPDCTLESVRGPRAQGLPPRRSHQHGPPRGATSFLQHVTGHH
# [15] = biological target: T2, Homeodomain-interacting protein kinase 4 (Homo sapiens); conditions: at 1 µM
# [16] = biological target: Mitogen-activated protein kinase 9 (Homo sapiens) (UniProt P45984); conditions: at 0.1 µM
# [17] = biological target: Mitogen-activated protein kinase 9 (Homo sapiens) (UniProt P45984); conditions: at 1 µM
# [18] = biological target: Mitogen-activated protein kinase 1 (Homo sapiens) (UniProt P28482); conditions: at 0.1 µM
# [19] = biological target: Mitogen-activated protein kinase 1 (Homo sapiens) (UniProt P28482); conditions: at 1 µM
# [20] = biological target: Mitogen-activated protein kinase 3 (Homo sapiens) (UniProt P27361); conditions: at 0.1 µM;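 note: each value is a mean inhibition figure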
# Sequence of Mitogen-activated protein kinase 3 (Homo sapiens) (P27361 whole entry): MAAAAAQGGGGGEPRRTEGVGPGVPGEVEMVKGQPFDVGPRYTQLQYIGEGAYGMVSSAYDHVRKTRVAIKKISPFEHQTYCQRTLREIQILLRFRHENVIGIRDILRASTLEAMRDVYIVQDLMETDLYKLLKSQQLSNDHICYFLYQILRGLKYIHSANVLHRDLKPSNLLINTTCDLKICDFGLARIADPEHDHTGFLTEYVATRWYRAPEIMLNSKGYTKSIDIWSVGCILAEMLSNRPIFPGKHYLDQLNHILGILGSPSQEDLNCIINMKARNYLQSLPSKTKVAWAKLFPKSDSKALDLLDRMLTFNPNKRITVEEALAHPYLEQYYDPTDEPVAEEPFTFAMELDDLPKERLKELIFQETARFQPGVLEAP
# Sequence of Mitogen-activated protein kinase 9 (Homo sapiens) (P45984 whole entry, looked up): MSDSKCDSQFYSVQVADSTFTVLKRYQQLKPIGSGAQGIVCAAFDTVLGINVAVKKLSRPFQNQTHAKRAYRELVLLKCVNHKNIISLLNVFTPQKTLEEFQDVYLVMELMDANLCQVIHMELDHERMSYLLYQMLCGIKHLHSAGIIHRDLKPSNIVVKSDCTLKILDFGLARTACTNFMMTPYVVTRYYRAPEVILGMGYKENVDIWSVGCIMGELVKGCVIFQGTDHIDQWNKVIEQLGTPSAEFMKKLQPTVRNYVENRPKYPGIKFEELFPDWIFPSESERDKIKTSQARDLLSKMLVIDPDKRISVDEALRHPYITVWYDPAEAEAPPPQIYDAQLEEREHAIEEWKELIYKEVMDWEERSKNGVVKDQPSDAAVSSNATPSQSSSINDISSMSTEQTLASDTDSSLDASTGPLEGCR
# Sequence of Glycogen synthase kinase-3 alpha (Homo sapiens) (P49840 2-483 limits assumed): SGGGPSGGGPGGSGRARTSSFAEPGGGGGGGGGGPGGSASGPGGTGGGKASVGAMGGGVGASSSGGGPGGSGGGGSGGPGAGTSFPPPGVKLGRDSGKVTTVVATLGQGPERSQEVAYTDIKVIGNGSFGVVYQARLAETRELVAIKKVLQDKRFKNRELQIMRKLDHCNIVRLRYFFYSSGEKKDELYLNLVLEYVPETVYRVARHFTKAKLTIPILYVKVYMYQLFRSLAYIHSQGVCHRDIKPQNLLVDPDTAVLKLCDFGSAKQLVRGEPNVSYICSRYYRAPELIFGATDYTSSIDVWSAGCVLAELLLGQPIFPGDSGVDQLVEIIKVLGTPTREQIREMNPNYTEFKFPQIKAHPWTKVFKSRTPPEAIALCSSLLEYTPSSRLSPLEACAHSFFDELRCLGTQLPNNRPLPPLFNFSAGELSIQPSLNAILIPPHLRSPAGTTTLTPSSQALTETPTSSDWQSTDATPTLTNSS
# Sequence of Dual specificity tyrosine-phosphorylation-regulated kinase 1B (Homo sapiens) (Q9Y463 whole entry, looked up): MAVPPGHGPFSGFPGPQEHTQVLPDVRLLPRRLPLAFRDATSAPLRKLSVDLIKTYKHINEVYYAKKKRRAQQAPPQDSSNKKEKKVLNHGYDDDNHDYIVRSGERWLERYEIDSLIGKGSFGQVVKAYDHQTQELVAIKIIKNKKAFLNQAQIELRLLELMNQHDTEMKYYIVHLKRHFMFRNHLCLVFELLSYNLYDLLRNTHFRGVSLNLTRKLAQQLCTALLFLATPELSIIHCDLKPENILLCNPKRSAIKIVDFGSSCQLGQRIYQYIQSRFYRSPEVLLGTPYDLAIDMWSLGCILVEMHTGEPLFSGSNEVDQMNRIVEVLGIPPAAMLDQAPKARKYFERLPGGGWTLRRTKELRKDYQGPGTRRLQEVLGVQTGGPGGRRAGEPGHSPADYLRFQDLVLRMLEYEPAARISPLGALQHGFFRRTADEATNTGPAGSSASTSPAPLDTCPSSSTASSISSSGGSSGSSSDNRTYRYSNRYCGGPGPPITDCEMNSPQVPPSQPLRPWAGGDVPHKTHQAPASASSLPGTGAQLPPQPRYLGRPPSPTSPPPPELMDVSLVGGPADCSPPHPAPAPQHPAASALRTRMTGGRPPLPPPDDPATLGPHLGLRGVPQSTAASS
# Sequence of Dual specificity protein kinase CLK3 (Homo sapiens) (P49761 whole entry, looked up): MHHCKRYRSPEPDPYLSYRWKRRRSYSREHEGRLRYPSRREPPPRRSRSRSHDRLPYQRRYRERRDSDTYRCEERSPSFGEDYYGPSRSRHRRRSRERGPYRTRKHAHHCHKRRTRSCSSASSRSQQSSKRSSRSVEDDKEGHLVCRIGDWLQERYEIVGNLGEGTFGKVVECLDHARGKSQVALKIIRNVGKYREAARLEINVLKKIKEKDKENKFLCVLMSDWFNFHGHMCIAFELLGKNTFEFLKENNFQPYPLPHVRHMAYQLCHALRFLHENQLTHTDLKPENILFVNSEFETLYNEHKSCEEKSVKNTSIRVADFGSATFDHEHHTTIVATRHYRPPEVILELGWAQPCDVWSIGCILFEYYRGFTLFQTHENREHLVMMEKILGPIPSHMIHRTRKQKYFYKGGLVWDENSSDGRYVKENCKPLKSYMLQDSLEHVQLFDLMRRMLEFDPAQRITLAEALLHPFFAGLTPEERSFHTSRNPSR
# Sequence of Homeodomain-interacting protein kinase 1 (Homo sapiens) (Q86Z02 whole entry, looked up): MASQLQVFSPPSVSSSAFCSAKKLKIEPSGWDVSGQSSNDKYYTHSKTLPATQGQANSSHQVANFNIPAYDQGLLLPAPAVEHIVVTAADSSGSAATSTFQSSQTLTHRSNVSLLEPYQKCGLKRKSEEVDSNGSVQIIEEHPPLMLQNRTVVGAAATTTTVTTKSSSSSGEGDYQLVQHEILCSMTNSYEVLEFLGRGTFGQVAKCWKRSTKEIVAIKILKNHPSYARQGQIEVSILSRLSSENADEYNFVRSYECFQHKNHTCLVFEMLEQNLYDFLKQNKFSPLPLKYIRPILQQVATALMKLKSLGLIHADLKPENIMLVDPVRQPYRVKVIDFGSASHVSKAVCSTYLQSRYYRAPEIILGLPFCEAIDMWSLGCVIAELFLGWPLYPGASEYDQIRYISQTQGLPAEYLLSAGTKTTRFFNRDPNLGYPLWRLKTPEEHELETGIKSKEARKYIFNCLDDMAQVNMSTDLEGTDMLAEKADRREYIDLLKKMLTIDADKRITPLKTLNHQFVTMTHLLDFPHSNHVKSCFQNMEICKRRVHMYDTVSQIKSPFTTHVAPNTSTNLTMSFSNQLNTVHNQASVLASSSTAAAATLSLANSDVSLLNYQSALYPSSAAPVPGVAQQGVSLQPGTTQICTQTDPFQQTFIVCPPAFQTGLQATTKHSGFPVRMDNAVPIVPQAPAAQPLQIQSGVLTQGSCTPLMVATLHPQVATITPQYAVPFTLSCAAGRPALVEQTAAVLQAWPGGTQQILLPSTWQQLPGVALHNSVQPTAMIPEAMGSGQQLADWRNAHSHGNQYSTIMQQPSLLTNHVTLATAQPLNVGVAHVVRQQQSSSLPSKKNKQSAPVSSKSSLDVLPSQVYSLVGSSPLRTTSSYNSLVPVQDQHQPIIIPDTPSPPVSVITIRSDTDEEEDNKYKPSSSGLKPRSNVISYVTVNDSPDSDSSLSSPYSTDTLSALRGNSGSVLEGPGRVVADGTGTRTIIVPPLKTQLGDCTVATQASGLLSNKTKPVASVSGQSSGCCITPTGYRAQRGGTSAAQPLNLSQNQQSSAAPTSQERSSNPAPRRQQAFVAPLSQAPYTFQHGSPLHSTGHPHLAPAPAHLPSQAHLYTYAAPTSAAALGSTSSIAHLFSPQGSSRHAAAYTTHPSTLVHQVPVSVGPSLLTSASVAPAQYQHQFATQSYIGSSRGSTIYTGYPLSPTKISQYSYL
# Sequence of Glycogen synthase kinase-3 beta (Homo sapiens) (P49841 whole entry, looked up): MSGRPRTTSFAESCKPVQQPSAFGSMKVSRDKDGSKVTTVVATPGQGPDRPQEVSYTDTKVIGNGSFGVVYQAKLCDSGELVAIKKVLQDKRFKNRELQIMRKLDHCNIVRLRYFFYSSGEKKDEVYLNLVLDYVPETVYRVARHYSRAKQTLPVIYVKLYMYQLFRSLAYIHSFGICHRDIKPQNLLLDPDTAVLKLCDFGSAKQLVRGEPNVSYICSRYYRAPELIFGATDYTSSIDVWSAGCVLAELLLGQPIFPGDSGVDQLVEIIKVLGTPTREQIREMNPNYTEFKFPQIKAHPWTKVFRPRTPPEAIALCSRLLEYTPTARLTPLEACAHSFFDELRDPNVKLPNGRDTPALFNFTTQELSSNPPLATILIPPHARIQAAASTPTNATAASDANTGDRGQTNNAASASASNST
# Sequence of Mitogen-activated protein kinase 1 (Homo sapiens) (P28482 whole entry): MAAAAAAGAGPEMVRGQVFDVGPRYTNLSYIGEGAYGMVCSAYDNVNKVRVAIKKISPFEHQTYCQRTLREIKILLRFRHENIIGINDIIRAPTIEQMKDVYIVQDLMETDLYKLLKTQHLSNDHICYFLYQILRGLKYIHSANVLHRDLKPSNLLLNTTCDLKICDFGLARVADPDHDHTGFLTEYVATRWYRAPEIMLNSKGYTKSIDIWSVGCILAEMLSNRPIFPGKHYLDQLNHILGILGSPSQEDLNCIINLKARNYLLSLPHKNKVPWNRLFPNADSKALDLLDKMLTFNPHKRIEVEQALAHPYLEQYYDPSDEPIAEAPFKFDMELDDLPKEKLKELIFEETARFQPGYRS
smiles,measurement,setting,value
Clc1ccc(-c2nn3ncccc3c2-c2ccnc(Nc3ccccc3)n2)cc1,inhibition,[1],2.2%
same,inhibition,[2],2.68%
same,inhibition,[3],5.74%
same,inhibition,[4],1.65%
same,inhibition,[5],3.34%
same,inhibition,[6],1.34%
same,inhibition,[7],0.66%
same,inhibition,[8],1.79%
same,inhibition,[9],12.2%
same,inhibition,[10],2.61%
same,inhibition,[11],26.2%
same,inhibition,[12],1.35%
same,inhibition,[13],3.25%
same,inhibition,[14],0.5%
same,inhibition,[15],2.83%
same,inhibition,[16],16.6%
same,inhibition,[17],73.4%
same,inhibition,[18],-0.11%
same,inhibition,[19],1.18%
same,inhibition,[20],-0.01%
CC(C)(CO)CNC(=O)c1ccc2c(c1)/C(=N/Nc1ccc(S(N)(=O)=O)cc1)C(=O)N2,inhibition,[1],9.15%
same,inhibition,[2],-0.06%
same,inhibition,[3],7.83%
same,inhibition,[4],-0.36%
same,inhibition,[5],1%
same,inhibition,[6],0.82%
same,inhibition,[7],9.64%
same,inhibition,[8],23.2%
same,inhibition,[9],65.2%
same,inhibition,[10],22.4%
same,inhibition,[11],66.8%
same,inhibition,[12],-4.78%
same,inhibition,[13],13.1%
same,inhibition,[14],-0.55%
same,inhibition,[15],4.55%
same,inhibition,[16],-0.59%
same,inhibition,[17],8.39%
same,inhibition,[18],8.62%
same,inhibition,[19],42.1%
same,inhibition,[20],1.78%
CCN(CC)S(=O)(=O)c1ccc(OC)c(Nc2ncc(-c3ccccc3)o2)c1,inhibition,[1],8.6%
same,inhibition,[2],1.08%
same,inhibition,[3],10.9%
same,inhibition,[4],1.93%
same,inhibition,[5],14.7%
same,inhibition,[6],1.64%
same,inhibition,[7],6.15%
same,inhibition,[8],0.34%
same,inhibition,[9],2.7%
same,inhibition,[10],0.79%
same,inhibition,[11],3.89%
same,inhibition,[12],1.49%
same,inhibition,[13],10.2%
same,inhibition,[14],2.17%
same,inhibition,[15],17.8%
same,inhibition,[16],2.31%
same,inhibition,[17],1.02%
same,inhibition,[18],-1.7%
same,inhibition,[19],-0.08%
same,inhibition,[20],1.68%
CCn1c(-c2nonc2N)nc2c(C#CC(C)(C)O)ncc(OC3CCNCC3)c21,inhibition,[1],0.2%
same,inhibition,[2],1.61%
same,inhibition,[3],-0.11%
same,inhibition,[4],0.14%
same,inhibition,[5],1.34%
same,inhibition,[6],2.3%
same,inhibition,[7],3.89%
same,inhibition,[8],12.3%
same,inhibition,[9],48.9%
same,inhibition,[10],10%
same,inhibition,[11],51.8%
same,inhibition,[12],0.21%
same,inhibition,[13],4.91%
same,inhibition,[14],1.04%
same,inhibition,[15],2.64%
same,inhibition,[16],4.13%
same,inhibition,[17],6.93%
same,inhibition,[18],4.51%
same,inhibition,[19],7.43%
same,inhibition,[20],4.27%
CC(C)COC(=O)c1ccc2c(c1)/C(=C/Nc1ccc(S(N)(=O)=O)cc1)C(=O)N2,inhibition,[1],11.4%
same,inhibition,[2],11.9%
same,inhibition,[3],57%
same,inhibition,[4],12%
same,inhibition,[5],53.9%
same,inhibition,[6],1.28%
same,inhibition,[7],22.4%
same,inhibition,[8],34.8%
same,inhibition,[9],80.6%
same,inhibition,[10],36.1%
same,inhibition,[11],82.7%
same,inhibition,[12],-0.11%
same,inhibition,[13],16.8%
same,inhibition,[14],-0.32%
same,inhibition,[15],16.9%
same,inhibition,[16],0.47%
same,inhibition,[17],10.8%
same,inhibition,[18],2.73%
same,inhibition,[19],31.3%
same,inhibition,[20],1.07%
COC(=O)Nc1nc2ccc(Oc3ccc(NC(=O)Nc4cccc(Cl)c4)cc3)cc2[nH]1,inhibition,[1],-1.09%
same,inhibition,[2],-1.75%
same,inhibition,[3],-2.75%
same,inhibition,[4],-1.02%
same,inhibition,[5],-0.33%
same,inhibition,[6],1.12%
same,inhibition,[7],-2.41%
same,inhibition,[8],3.91%
same,inhibition,[9],3.54%
same,inhibition,[10],2.92%
same,inhibition,[11],4.55%
same,inhibition,[12],-1.97%
same,inhibition,[13],-0.94%
same,inhibition,[14],2.35%
same,inhibition,[15],14.8%
same,inhibition,[16],1.98%
same,inhibition,[17],5.76%
same,inhibition,[18],1.02%
same,inhibition,[19],1.55%
same,inhibition,[20],-0.95%
CCOc1ccc2c(-c3ccnc(Nc4cccc(C(F)(F)F)c4)n3)cnn2n1,inhibition,[1],6.13%
same,inhibition,[2],-0.46%
same,inhibition,[3],6.48%
same,inhibition,[4],1.37%
same,inhibition,[5],21%
same,inhibition,[6],1.79%
same,inhibition,[7],0.78%
same,inhibition,[8],12.1%
same,inhibition,[9],46.1%
same,inhibition,[10],5.68%
same,inhibition,[11],33.6%
same,inhibition,[12],21.8%
same,inhibition,[13],70%
same,inhibition,[14],10.3%
same,inhibition,[15],46.2%
same,inhibition,[16],1.84%
same,inhibition,[17],1.35%
same,inhibition,[18],3.23%
same,inhibition,[19],3.31%
same,inhibition,[20],2.89%
